The structures appear in SMILES notation. This is part of a sample that, as a whole, favours compounds with a hit. Of some 83,000 tested, about 20% had one in any assay.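 Single-concentration screen, 48 h exposure, 96-well plates. Endpoint: percent growth. Below 10 = active.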 Values without a mark were called inactive. Calls of active or inactive are those of the source.

Our source for the growth values is PubChem BioAssay (NCI).

What all share (assay): NCI-60 one-dose screen, 48 h (100 = growth as untreated, 0 = no growth, -100 = all killed)
What all share (details): 10 µM unless noted

Test [1] relates to SR leukemia.
In test [2] the test system is RPMI-8226 leukemia.
Test [3] has as its system OVCAR-8 ovarian.
The subject of test [4] is OVCAR-5 ovarian.
The test system of test [5] is OVCAR-4 ovarian.
Test [6] concerns SK-OV-3 ovarian.
Test [7] relates to IGROV1 ovarian.
The test system of test [8] is OVCAR-3 ovarian.
Test [9] has as its system HS 578T breast.
In test [10] the test system is NCI/ADR-RES ovarian.
In test [11] the test system is T-47D breast.
Test [12] concerns BT-549 breast.
The subject of test [13] is MDA-MB-435 melanoma.
Test [14] has as its system SW-620 colon.
Test [15] has as its system MCF7 breast.
Test [16] deals with HCT-116 colon.
For test [17], the system named is HCC-2998 colon.
The subject of test [18] is KM12 colon.

On to `COc1cc(-c2nc(-c3ccccc3)[nH]c2-c2ccnc(NCCCNS(=O)(=O)c3cccc(F)c3)n2)ccc1Cl`, for which the growth in test [1] was 32.2%; in test [2], 27.2%; in test [3], 31.7%; in [4], 88.1%; in test [5], 56.3%; in [6], 76.8%. In addition, the growth in test [7] was 40.6%; in [8], 40.7%; in [9], 78%; in test [10], 31.9%; in test [11] it was 24.1%; in test [12], 71%. Further, the growth was 22.5% in test [13]; 71.3% in test [14]; 35.3% in test [15]; 18.8% in [16]; 55.5% in test [17]; 39.8% in [18].
As for `N#Cc1c(-c2cccs2)cc(-c2cnccn2)nc1SCC(=O)Nc1ccc(Br)cc1`, the growth in [1] was 79.5%; in test [2] it was 99.5%; in test [3], 94.6%; in test [4], 86.7%; in test [5] it was 73.8%; in test [6], 97.6%. Further, the growth in test [7] was 64.8%; in test [8], 96.3%; in test [9], 68.6%; in [10], 85.8%; in [11], 96.2%; in test [12], 65.4%. Also, the growth is 74.4% in test [13]; 77.3% in test [14]; 66.6% in test [15]; 69% in test [16]; 99.7% in [17]; 97.7% in test [18].
With `O=C(Nc1ccc(Br)cc1)Nc1nc2ccc([N+](=O)[O-])cc2s1`, the growth in [1] is -27.9% (active); in [2], -35% (active); in test [3], 8.82% (active); in test [4], 19.4%; in test [5], -10.6% (active); in test [6], -5.7% (active). Besides, the growth was 21.8% in [7]; -5.56% (active) in test [8]; -3.63% (active) in [9]; 3.27% (active) in test [10]; -19% (active) in test [11]; -21.5% (active) in [12]. Besides, the growth is -9.22% (active) in [13]; 3.15% (active) in [14]; 1.05% (active) in test [15]; 2.73% (active) in test [16]; 1.25% (active) in test [17]; 0.616% (active) in [18].
For `CC(C)c1ccc(NCc2cn(-c3ccc(C(=O)O)cc3)nc2-c2cc(C(F)(F)F)cc(C(F)(F)F)c2)cc1`, the growth in test [1] was 101%; in test [2], 65.7%; in test [3] it was 85%; in test [4], 103%; in test [5] it was 96.2%; in test [6] it was 90.5%. The growth in [7] was 92.7%; in [8] it was 80.9%; in test [9], 68%; in test [10], 82.8%; in test [11] it was 71%; in test [12], 102%. Further, the growth in test [13] is 91%; in test [14] it was 86.8%; in test [15], 75.3%; in test [16], 84%; in test [17], 97%; in test [18], 82.5%.
For `N#Cc1cnc2ccc(-c3cnc(N)nc3)cc2c1N1CCc2cc(F)c(Cl)cc21`, the growth was 8.58% (active) in test [1]; -16.9% (active) in test [2]; 12% in test [3]; 19.8% in test [4]; 12.3% in test [5]; 0.148% (active) in test [6]. Further, the growth in test [7] was -44.6% (active); in test [8], 8.88% (active); in [9], -22.5% (active); in [10] it was 6.22% (active); in [11], 9.38% (active); in test [12], 3.1% (active). Also, the growth was -1.22% (active) in [13]; 9.24% (active) in test [14]; 5.81% (active) in [15]; 2.24% (active) in [16]; -3.03% (active) in [17]; 7.85% (active) in [18].
Consider `COc1ccc(C2CC(c3cccc(Nc4nc(Cl)nc5cc(OC)c(OC)cc45)c3)=Nc3c(N)nc(N)nc3N2)cc1` (centres undefined), for which the growth in [1] is 3.81% (active); in test [2], 38.4%; in test [3], 70.1%; in [4] it was 111%; in test [5], 96.6%; in [6], 121%. Besides, the growth in test [7] was 92.5%; in test [8] it was 75.3%; in [9] it was 94.4%; in test [10], 92.3%; in test [11], 81.7%; in [12] it was 81.4%. Also, the growth in test [13] was 83.5%; in test [14], 74%; in [15], 74.4%; in [16], 46.3%; in [17], 83.4%; in test [18], 57.1%.
Consider `O=C(CN1CCN(c2cc(=O)n(-c3ccccc3)c3ccccc23)CC1)Nc1ccc(F)cc1`, for which the growth in test [1] is 76.4%; in test [2] it was 61.5%; in [3], 71.2%; in test [4], 101%; in [5], 22.7%; in [6], 78.6%. Besides, the growth in test [7] was 60.1%; in test [8], 71.8%; in [9], 88.7%; in [10], 64.3%; in test [11], 30.2%; in test [12], 59.1%. Further, the growth in [13] was 65.4%; in test [14], 91.6%; in test [15], 37.9%; in [16], 58.7%; in test [17] it was 94.4%; in test [18] it was 72.9%.
As to `NC(N)=Nc1ccc(Oc2cccc(Nc3ccc(Cl)cc3)c2)cn1`, the growth in test [1] is -57.8% (active); in test [2] it was -41.8% (active); in [3], 29.4%; in test [4] it was 48.3%; in [5], 20.2%; in [6], 53.2%. For the same compound, the growth was 14.4% in test [7]; -14.3% (active) in test [8]; 34.1% in test [9]; 56.5% in test [10]; 26.1% in [11]; 65.7% in [12]. The growth in test [13] is 14.3%; in test [14], -71.8% (active); in test [15] it was -76.7% (active); in [16], -73.4% (active); in test [17] it was -89.1% (active); in test [18], -92.6% (active).
